What all share (assay): NCI-60 one-dose screen, 48 h (100 = growth as untreated, 0 = no growth, -100 = all killed)
One experiment relates to T-47D breast. The conditions noted are these: 10 µM unless noted.
For the next experiment, the system named is BT-549 breast. The conditions noted are these: 10 µM unless noted.
The next experiment has as its system MDA-MB-435 melanoma. The conditions noted are these: 10 µM unless noted.
Another experiment deals with SW-620 colon. The conditions noted are these: 10 µM unless noted.
Another experiment deals with MCF7 breast. The conditions noted are these: 10 µM unless noted.
A further experiment relates to HCT-116 colon. The conditions noted are these: 10 µM unless noted.
In a further experiment the test system is HCC-2998 colon. The conditions noted are these: 10 µM.
A further experiment deals with KM12 colon. The conditions noted are these: 10 µM unless noted.

About 83,000 compounds went through this panel and 20% of them were active in at least one assay; those are over-represented in the sample as a whole.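 Testing used 96-well plates and a 48-hour single-concentration exposure. Example: -40 means 40% of the starting cells died.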 Unmarked numbers belong to inactive results. Calls of active or inactive are those of the source. The calls were made as follows: active = growth percent below 10; inactive = the rest.

Regarding `O=C(c1ccccc1)C(c1ccccc1)N1CCOCC1` (stereo not drawn), the growth in the experiment with T-47D breast is 98.8%; in the experiment on BT-549 breast, 110%; in the experiment with MDA-MB-435 melanoma, 109%; in the experiment with SW-620 colon, 103%; in the experiment on MCF7 breast, 98.3%; in the experiment with HCT-116 colon, 102%. Also, the growth in the experiment on HCC-2998 colon is 102%; with KM12 colon, 99.1%.

As to `Clc1ccc(Nc2nccc(Nc3ccc4[nH]ncc4c3)n2)cc1`, the growth was 30.1% with T-47D breast; 53% with BT-549 breast; 55.8% with MDA-MB-435 melanoma; 33% in the experiment on SW-620 colon; 25% in the experiment with MCF7 breast; 39.4% in the experiment with HCT-116 colon. Moreover, the growth in the experiment on HCC-2998 colon was 94.3%; with KM12 colon, 9.06% (active).

Take `Cc1ccccc1Nc1nc2nonc2nc1Nc1cccc(C)c1C`: the growth is 16.2% in the experiment with T-47D breast; 51.7% in the experiment with BT-549 breast; 55.7% with MDA-MB-435 melanoma; 77% with SW-620 colon; 43.3% in the experiment on MCF7 breast; 43% in the experiment with HCT-116 colon. In addition, the growth is 67.5% with HCC-2998 colon and 53.8% in the experiment with KM12 colon.

With `Nc1ccc(S(=O)(=O)O)c2cc(S(=O)(=O)O)cc(O)c12`, the growth in the experiment on T-47D breast is 120%; in the experiment on BT-549 breast it was 99%; in the experiment on MDA-MB-435 melanoma, 110%; with SW-620 colon, 107%; in the experiment with MCF7 breast it was 104%; with HCT-116 colon it was 93.7%. Also, the results for the growth in the experiment on HCC-2998 colon and in the experiment with KM12 colon were 117% and 102%, respectively.

For `Cc1ccc(NC(=O)Nc2ccc(Nc3ncnc4sc5c(c34)CCOC5)cc2)cc1Cl`, the growth with T-47D breast is 58.5%; in the experiment with BT-549 breast, 101%; with MDA-MB-435 melanoma, 103%; with SW-620 colon it was 133%; in the experiment on MCF7 breast, 82.8%; in the experiment on HCT-116 colon, 101%. Besides, the growth in the experiment with HCC-2998 colon is 112%; with KM12 colon it was 105%.

In the case of `COc1cc(-c2nc(C(=O)Nc3ccc(C)cc3)nn2-c2ccc(F)c(F)c2)cc(OC)c1OC`, the growth with T-47D breast was 77.1%; with BT-549 breast, 100%; with MDA-MB-435 melanoma, 93.3%; with SW-620 colon, 110%; with MCF7 breast, 95.1%; with HCT-116 colon, 95.7%. In addition, the figures for the growth with HCC-2998 colon and in the experiment with KM12 colon were 86.6% and 102%, respectively.

As to `CC(C)=CCc1cc2c(cc1O)C1=C(C(=O)C3=C(NCCS3(=O)=O)C1=O)C(C=C(C)C)O2` (stereo not drawn), the growth with T-47D breast was 10.1%; in the experiment on BT-549 breast, 40.3%; with MDA-MB-435 melanoma, -62.3% (active); with SW-620 colon, 6.34% (active); in the experiment with MCF7 breast it was -43.2% (active); in the experiment with HCT-116 colon it was -21.2% (active). The growth was 32.4% in the experiment with HCC-2998 colon and 54.5% in the experiment with KM12 colon.

With `CC1(COc2ccc3c(c2)ncn3-c2ccc3cccc(N4CCC(N)CC4)c3n2)COC1`, the growth in the experiment on T-47D breast is 81.7%; with BT-549 breast it was 43.1%; in the experiment with MDA-MB-435 melanoma, 65.5%; with SW-620 colon, 1.95% (active); with MCF7 breast, -10.1% (active); in the experiment with HCT-116 colon it was -45.6% (active). The growth in the experiment on HCC-2998 colon is 31.2%; with KM12 colon it was 6.35% (active).

On to `Nc1c2c(c(O)c3c1=C(CO)C=N3)=NCCS2`, for which the growth is -42.5% (active) in the experiment with T-47D breast; -95.9% (active) in the experiment with BT-549 breast; -82% (active) with MDA-MB-435 melanoma; -76% (active) in the experiment on SW-620 colon; -50.8% (active) with MCF7 breast; -90.7% (active) in the experiment with HCT-116 colon. Moreover, the growth in the experiment on HCC-2998 colon was -94.2% (active); with KM12 colon it was -70.4% (active).

For the compound `CNC(=O)c1cc(Oc2ccc3nc(NC(=O)Nc4ccc(Cl)c(C(F)(F)F)c4)sc3c2)ccn1`, the growth with T-47D breast was -2.44% (active); in the experiment with BT-549 breast, 17.4%; in the experiment on MDA-MB-435 melanoma, 12.9%; with SW-620 colon, 21.5%; in the experiment with MCF7 breast, 20.8%; with HCT-116 colon, -22% (active). Besides, the values for the growth in the experiment with HCC-2998 colon and with KM12 colon were 46.6% and 29.8%, respectively.

For `Cc1cccc(NC(=O)[C@@H]2c3ccccc3C(=O)N(c3ccc(Cl)cc3)[C@H]2c2ccc(Cl)cc2)n1`, the growth with T-47D breast was 41.6%; in the experiment on BT-549 breast it was 63.3%; in the experiment on MDA-MB-435 melanoma, 46.6%; in the experiment with SW-620 colon, 40.6%; with MCF7 breast, 40.9%; in the experiment with HCT-116 colon, 26.2%. Also, the growth is 50.6% in the experiment with HCC-2998 colon and 34.5% in the experiment on KM12 colon.

On to `O=C(Nc1cn[nH]c1-c1nc2ccc(CN3CCOCC3)cc2[nH]1)NC1CC1`, for which the growth with T-47D breast is 36.7%; with BT-549 breast, 2.57% (active); with MDA-MB-435 melanoma, 35.9%; in the experiment with SW-620 colon it was 11.5%; with MCF7 breast it was 10.4%; with HCT-116 colon it was 3.94% (active). Besides, the growth is 41.8% with HCC-2998 colon and 6.92% (active) in the experiment with KM12 colon.

`C=CC(=O)Nc1cccc(Nc2nc(Nc3ccc(N4CCN(C(C)=O)CC4)cc3OC)ncc2C(F)(F)F)c1`: the growth is -5.01% (active) with T-47D breast; 19.7% in the experiment with BT-549 breast; 23.1% in the experiment with MDA-MB-435 melanoma; 2.57% (active) in the experiment with SW-620 colon; 4.41% (active) with MCF7 breast; 12% with HCT-116 colon. The results for the growth in the experiment with HCC-2998 colon and with KM12 colon were 34.7% and 15.7%, respectively.

`C=C1C[C@H](O)[C@H](Br)C(C)(C)[C@@]12CCC(C)=C(Cl)C2`: the growth in the experiment with T-47D breast is 28.7%; in the experiment on BT-549 breast it was 26.4%; in the experiment with MDA-MB-435 melanoma, 9.73% (active); in the experiment with SW-620 colon, 29.8%; in the experiment on MCF7 breast, 16.3%; in the experiment on HCT-116 colon, 9.9% (active). For the same compound, the growth in the experiment with HCC-2998 colon was 42.3%; in the experiment with KM12 colon, 13.7%.

Consider `NC(=O)c1c(OCc2c(F)cc(Br)cc2F)nsc1NC(=O)NCCCCN1CCCC1`, for which the growth with T-47D breast is -45.1% (active); in the experiment on BT-549 breast, -51.2% (active); with MDA-MB-435 melanoma it was -58.9% (active); in the experiment on SW-620 colon, -60.5% (active); with MCF7 breast, 1.88% (active); in the experiment with HCT-116 colon, -37.9% (active). Also, the results for the growth in the experiment on HCC-2998 colon and with KM12 colon were -13.8% (active) and -4.19% (active), respectively.

Consider `CNC(=O)c1cc(Oc2cccc3nc(Nc4ccc(Cl)c(F)c4)ccc23)ccn1`, for which the growth with T-47D breast is 51.3%; in the experiment on BT-549 breast, 63.8%; in the experiment with MDA-MB-435 melanoma it was 86.4%; in the experiment with SW-620 colon it was 82%; with MCF7 breast it was 76.2%; in the experiment on HCT-116 colon, 45.4%. For the same compound, the growth with HCC-2998 colon is 82.5%; in the experiment on KM12 colon, 84.4%.

The record behind these values is PubChem BioAssay (NCI).
